Each molecule was assayed on Lefty1 (assay: Lefty1 binders on small-molecule microarrays, primary screen, biochemical, small-molecule microarray, 635/667 nm fluorescence (AID 1139)). Conditions: small-molecule microarray binding, fluorescence 635/667; higher = more signal.

Structure (SMILES) | composite z-score
CC(C)[Si](C#C[Si](C(C)C)(C(C)C)C(C)C)(O[C@H](C)c1cn(Cc2cccc(Cl)c2)nn1)C(C)C | 0.714
CC(C)(C)OC(=O)CC[C@]1(C(=O)N2CCCCC2)N=C(c2ccc(OCCCO)cc2)O[C@H]1c1ccccc1CN=[N+]=[N-] | 0.675
CCOC(=O)C[C@H]1[C@H](OC(=O)Cc2ccc3c(c2)OCO3)[C@@H](NC(=O)c2ccccc2)c2cc(OCCCO)ccc2N1C(=O)c1ccc2ccccc2n1 | 0.447
CC(C)CCC[C@@H](C)[C@H]1CC[C@@]2(C)C3=C(CC[C@]12C)[C@@]1(C)CC[C@H](OC(=O)c2ccc(N)cc2)C(C)(C)C1CC3 (stereo partly drawn) | 0.552
C=CCC(OC(C)=O)[C@@H]1[C@@H](N(Cc2cccc3ccccc23)C(=O)c2ccc(C)cc2)c2cc(OCCCO)ccc2N1C(=O)c1ccc2ccccc2c1 (stereo partly drawn) | 0.102
COC(=O)C(CC#Cc1ccc2c(c1)[C@]1(C(=O)N2)[C@H](c2ccccc2OCCO)N2[C@H](c3ccccc3)[C@H](c3ccccc3)OC(=O)[C@H]2[C@@H]1C(=O)Nc1nc2ccccc2s1)C(=O)OC | 0.9
C=CCOC(=O)[C@@H]1[C@H]2C(=O)O[C@H](c3ccccc3)[C@H](c3ccccc3)N2[C@H](c2ccc(OCCOC(=O)[C@@H]3C[C@@H]4C(=O)N5CCC[C@H]5C(=O)N4[C@@H]3c3cccc(OCCO)c3)cc2)[C@@]12C(=O)Nc1ccc(I)cc12 | 1.42
COc1ccc(C(=O)Nc2ccc(CN3C(=O)[C@]4(O[C@H](CCn5cc([C@H](O)c6ccccc6)nn5)[C@@H]([Si](C)(C)c5ccc(OC)cc5)[C@@H]4C)c4ccccc43)cc2)cc1 | 0.444

From PubChem BioAssay
